From paper PMC7819943, “Rice protein-binding microarrays: a tool to detect cis-acting elements near promoter regions in rice”
In all, about 68,000 sequences were measured (“fluorescence intensity (a.u.)”: median about 9,100, highest 2% from about 16,000 on). The list comes from a sample in which the highest values are over-represented; it also holds similar and randomly drawn sequences.

target: OsWRKY34 (Oryza sativa, UniProt Q0JBA9 1-250); assay: protein-binding microarray (RPBM); PBS, 2% BSA, 51.3 ng/ul salmon testes DNA, 50 uM zinc acetate, 200 nM TF, 25 C, 1 h; high values mean tight binding; details: protein: recombinant; tags: N-terminal polyhistidine and DsRed monomer fusion (pET32a); label: CyDye5-dUTP incorporated in the synthesized complementary strand; 3' TTTTT single-stranded linker to array surface; dsDNA, one strand shown
Method in brief: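 In PBS with 2% BSA, salmon testes DNA and 50 µM zinc acetate, 200 nM protein was incubated on a custom Agilent array at 25 °C for 1 h and then washed off. The array had been made double-stranded by primer extension with Cy5-dUTP and blocked with 2% BSA. The proteins were transcription factors fused N-terminally to polyhistidine and DsRed, expressed in E. coli BL21-CodonPlus and purified on Ni–NTA. The binding signal is per-feature fluorescence intensity (arbitrary units) from an Axon 4000B scanner.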

Sequence of OsWRKY34 (Q0JBA9 entry or part of it): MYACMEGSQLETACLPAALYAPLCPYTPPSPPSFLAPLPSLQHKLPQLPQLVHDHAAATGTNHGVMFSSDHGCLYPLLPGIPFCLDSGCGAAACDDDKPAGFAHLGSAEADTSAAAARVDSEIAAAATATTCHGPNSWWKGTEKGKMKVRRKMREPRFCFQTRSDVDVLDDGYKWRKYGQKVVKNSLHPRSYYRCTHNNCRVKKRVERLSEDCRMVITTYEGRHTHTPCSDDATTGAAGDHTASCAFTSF

In order of rising binding signal:
1. TGTTTTTTCCTTTTTTTTTCTTTTCTTTTTCTCTCTTCCCCGGAGTCACCTAGTGCAG  8200 fluorescence intensity (a.u.)
2. CACACCTCGCCTCCTCCTCGGCTTGGATCTCGCCGCATCACGGAGTCACCTAGTGCAG  8210 fluorescence intensity (a.u.)
3. CCATTTAGATTGGTGCCATTTTAAACTATATCTTTTTCTTCGGAGTCACCTAGTGCAG  8220 fluorescence intensity (a.u.)
4. GAGTTAGCCATGGCCTGTCAATTACTGGAACTCTGTTGTACGGAGTCACCTAGTGCAG  8220 fluorescence intensity (a.u.)
5. GACGGTGGCCATTCTAATTCCTCTATTGCAGGGTCTAACTCGGAGTCACCTAGTGCAG  8310 fluorescence intensity (a.u.)
6. CTCAGTCGACCAATCGTTGATCGCCACGTCGGCTGTTCTTCGGAGTCACCTAGTGCAG  8350 fluorescence intensity (a.u.)
7. CCACCACCACCACGCCACGGCAGCCGCACCGCACCGCACCCGGAGTCACCTAGTGCAG  8390 fluorescence intensity (a.u.)
8. CATCCTCCTTCCGGAACCTTCTAGAAGGTTCTCCTCGTACCGGAGTCACCTAGTGCAG  8530 fluorescence intensity (a.u.)
9. CCTTCGTCGACCCTCCGCCGCCGCCGCCGCCGCCGCCGACCGGAGTCACCTAGTGCAG  8660 fluorescence intensity (a.u.)
10. ACCCGCCCCTGCTGCTCACCGCTCCAGCCTCCGCTCATCCCGGAGTCACCTAGTGCAG  8790 fluorescence intensity (a.u.)
11. AACGGTACCATCACCATCATTTATCATGGGCACAACTTGCCGGAGTCACCTAGTGCAG  8810 fluorescence intensity (a.u.)
12. GTTGCTTTTGCTGGAGTAGTACTTCTATTTATCTTCAAACCGGAGTCACCTAGTGCAG  9100 fluorescence intensity (a.u.)
13. TTCGTGGTTTCGTTCAGCTTGATTTCGCTTGACACATCGACGGAGTCACCTAGTGCAG  9110 fluorescence intensity (a.u.)
14. CCGCTGCTGTTTTCTTTTCTTTTGTAAGTGTGTAACGTTACGGAGTCACCTAGTGCAG  9400 fluorescence intensity (a.u.)
15. TCTCTCGCCGATTCCGCCACCGCCGCCGCGCCGCGCCTCGCGGAGTCACCTAGTGCAG  9420 fluorescence intensity (a.u.)
16. TTGGATTGGTTTCTTTCTGCTCTGTTGCAGCTCCGTTGTCCGGAGTCACCTAGTGCAG  9560 fluorescence intensity (a.u.)
17. TATATCCTATCTCTCACTTCACTCATATAGTGGTTAACTCCGGAGTCACCTAGTGCAG  9570 fluorescence intensity (a.u.)
18. TGTTTATTTTTTTCGTTAAATTTGATTGTTTCCATTTGCACGGAGTCACCTAGTGCAG  9770 fluorescence intensity (a.u.)
19. CAACATACAGGGAGTTTTTACCGGCCGCCCTCTACTCTCACGGAGTCACCTAGTGCAG  9800 fluorescence intensity (a.u.)
20. CTGTAGTTGCCTTTGTTGGTCTTGGTTTTGCTGTTCTGGTCGGAGTCACCTAGTGCAG  9910 fluorescence intensity (a.u.)
21. AGTTTTATCCTGGGTTTGTGTTTGGTGCTGTTCTTGCGTGCGGAGTCACCTAGTGCAG  10200 fluorescence intensity (a.u.)
22. TCTGACACCTATCTCTCCTGGATTCTCCATGCTTTCTTTCCGGAGTCACCTAGTGCAG  10300 fluorescence intensity (a.u.)
23. AAATTCAAACTAGTTTCTACATAGCCTCTTTTCTCTATTTCGGAGTCACCTAGTGCAG  10900 fluorescence intensity (a.u.)
24. GTAGTGCTGATGTTGTACTGTGTTTTTTTACCCGTTTTATCGGAGTCACCTAGTGCAG  11500 fluorescence intensity (a.u.)
25. CGTCTCTTTTATCCTTCTTTTTTTTCCCATTTTTCTTTTTCGGAGTCACCTAGTGCAG  11900 fluorescence intensity (a.u.)
26. TTTTTTCTTTTTTTTTTTGTTTTTTCTCGCCTTTTTTTCCCGGAGTCACCTAGTGCAG  11900 fluorescence intensity (a.u.)
27. CTGGTCAGTTGGTCTTGTGTTTTGGGCTTTTTCGGCCCGTCGGAGTCACCTAGTGCAG  12200 fluorescence intensity (a.u.)
28. TGGTCTTGCCTCTCGCTTAGCCTTTTTGTTGCCTTGTGCTCGGAGTCACCTAGTGCAG  12300 fluorescence intensity (a.u.)
29. TTTTCTCACCACTCTCTCTTTCGTGTTCTCTCTCTCTTGTCGGAGTCACCTAGTGCAG  12500 fluorescence intensity (a.u.)
30. GGCGGATTTCGGTTTCTTCGTGTGTTTGTTGGTTGCGTTGCGGAGTCACCTAGTGCAG  12700 fluorescence intensity (a.u.)
31. CCGCTGTTATTCCCTTTGTTGTTTTTTCTCAAGTAAATTTCGGAGTCACCTAGTGCAG  13200 fluorescence intensity (a.u.)
32. ACTTTTCTACACACATAAACTTCTAACTTTTTCATCACATCGGAGTCACCTAGTGCAG  13400 fluorescence intensity (a.u.)
33. AGGGTTTTTTTTGTCACTTTCGTTGTCAGTTTCTTTTTTCCGGAGTCACCTAGTGCAG  14100 fluorescence intensity (a.u.)
34. CATTTTCTTGGTTTGGTCTTTTTTATTGTTGGGTGTGTTTCGGAGTCACCTAGTGCAG  15500 fluorescence intensity (a.u.)
35. GGAGGGTCTGTTTTCTTGTGTGCGAGCCTTGCTAGTTGCTCGGAGTCACCTAGTGCAG  16500 fluorescence intensity (a.u.)
36. TTTTCGCATGTTTCTTTTCTTTTTTTTTCTTTTCTTTTCCCGGAGTCACCTAGTGCAG  16600 fluorescence intensity (a.u.)
37. CTTGGTGGTTCTTTTCTTCTTCTAGATTTATCCCCATTTTCGGAGTCACCTAGTGCAG  16700 fluorescence intensity (a.u.)
38. GGTTGGTTTCTTTCGTTGGATTGTTTCGAGCCAGGGTTTCCGGAGTCACCTAGTGCAG  16900 fluorescence intensity (a.u.)
39. CGTTATTCCGCTGTTGTTTTTTTTTTCTTTTGTAAGTATGCGGAGTCACCTAGTGCAG  17500 fluorescence intensity (a.u.)
40. TGAGTTTGTTTGCTGGGTTGGTTCGTGCGTTTTCTTGGATCGGAGTCACCTAGTGCAG  18800 fluorescence intensity (a.u.)
41. ATCTGTTCGTGGGTTGCTTGCTCAGTCGACCAATCGTTGACGGAGTCACCTAGTGCAG  19200 fluorescence intensity (a.u.)
42. GGGCTTGCGATCGTGTTGTGTTGGGTTGGGTCTTGGGTTTCGGAGTCACCTAGTGCAG  29400 fluorescence intensity (a.u.)
